The source made the active and inactive calls. Rule for the calls: active = hit-call score of the fitted dose curve at least 0.9, where 1 is the maximum; inactive = score below 0.9.

In this assay the target is Transcription factor Sp1 (Homo sapiens) (UniProt P08047). The assay can be described thus: ATG_Sp1_CIS: Attagene CIS-FACTORIAL HepG2 Assay for human Specificity Protein 1 (Sp1) (AID 2282961). To be noted: HepG2 Sp1 cis-reporter transcription, actives raise or lower the signal. The protocol: ATG_CIS is a cell-based, multiplexed-readout assay that uses HepG2, a human liver cell line, with measurements taken at 24 hours after chemical dosing in a 24-well plate.ATG_Sp1_CIS is one of 52 assay component(s) measured or calculated from the ATG_CIS assay. It is designed to make measurements of mRNA induction, a form of inducible reporter, as detected with fluorescence intensity signals by Reverse transcription polymerase chain reaction (RT-PCR) and Capillary electrophoresis technology.Data from the assay component ATG_Sp1_CIS was analyzed into 1 assay endpoint. This assay endpoint, ATG_Sp1_CIS, was analyzed with bidirectional fitting relative to DMSO as the negative control and baseline of activity. Using a type of inducible reporter, measures of mRNA for gain or loss-of-signal activity can be used to understand the reporter gene at the transcription factor-level as they relate to the gene SP1. Furthermore, this assay endpoint can be referred to as a primary readout, because this assay has produced multiple assay endpoints where this one serves a reporter gene function. To generalize the intended target to other relatable targets, this assay endpoint is annotated to the dna binding intended target family, where the subfamily is zinc finger.
Chain of Transcription factor Sp1 (Homo sapiens) (P08047 whole entry, looked up): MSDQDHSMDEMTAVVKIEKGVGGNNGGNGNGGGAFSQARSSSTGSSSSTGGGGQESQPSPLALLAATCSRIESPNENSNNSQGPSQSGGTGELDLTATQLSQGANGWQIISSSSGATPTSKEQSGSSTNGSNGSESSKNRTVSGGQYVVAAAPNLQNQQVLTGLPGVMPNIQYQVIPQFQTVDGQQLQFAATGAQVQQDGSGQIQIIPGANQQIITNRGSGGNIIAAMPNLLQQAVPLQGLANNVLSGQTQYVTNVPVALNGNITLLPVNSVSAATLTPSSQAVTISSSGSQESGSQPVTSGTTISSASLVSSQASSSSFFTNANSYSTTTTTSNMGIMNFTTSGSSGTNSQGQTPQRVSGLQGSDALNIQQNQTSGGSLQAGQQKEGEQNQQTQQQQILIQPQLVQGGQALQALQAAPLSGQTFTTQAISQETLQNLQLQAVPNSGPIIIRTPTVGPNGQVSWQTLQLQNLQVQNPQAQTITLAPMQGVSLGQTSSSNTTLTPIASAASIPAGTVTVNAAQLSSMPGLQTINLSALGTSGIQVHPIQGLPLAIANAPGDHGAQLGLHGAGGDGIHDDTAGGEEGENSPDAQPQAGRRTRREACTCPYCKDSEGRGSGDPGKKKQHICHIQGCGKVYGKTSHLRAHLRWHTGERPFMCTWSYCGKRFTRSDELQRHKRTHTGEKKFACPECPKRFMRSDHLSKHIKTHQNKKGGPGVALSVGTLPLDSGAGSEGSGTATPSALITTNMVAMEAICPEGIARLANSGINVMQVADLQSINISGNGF
Human liver HepG2 cells are transiently transfected with multiple reporter transcription units (MRTUs) in 6-well plates using FuGene 6 reagent (Roche; 3 ml FuGene/1 mg DNA). The MRTU constructs are regulated by a cis-regulating element (promoter). […] A major difference between the CIS and TRANS system is that in CIS activities of endogenous TFs are measured, whereas the TRANS assay evaluates changes in activities of exogenous, chimeric NR-Gal4 proteins. […] At the end of 24 hour incubation, total RNA was isolated using TriZol reagent (Invitrogen). The isolated RNA is then reverse-transcribed using oligo(dT) primer and Mo-MLV reverse transcriptase (Invitrogen) with DNAse I (Ambion) treatment for 30 min. The one-tenth of the produced cDNA was amplified by PCR using Taq DNA polymerase (Invitrogen) and two reporter sequence-specific primers. The PCR products were fluorescently labeled by primer extension with 6-arboxyfluorescein (6-FAM) 5'-labeled reporter sequence-specific primer (2 min at 95 C, 20 s at 68 C and 10 min at 72 C) and these products were digested with 5U of HpaI (New England Biolabs) for 2h at 37 C. The fragments were purified using Qiaquick PCR columns (Qiagen), analyzed on an ABI 3130xL genetic analyzer (Applied Biosystems) with peak positions identified by using a set of X-rhodamine (ROX)-labeled MapMarker1000 molecular weight standards (BioVentures). The raw capillary electrophoresis data was processed using Attagraph software (Attagene).
With `CC(C)c1cc(C(C)C)cc(C(C)C)c1`, the AC50 is 145 µM (active). On to `Cc1ccc(C)c(OCCCC(C)(C)C(=O)O)c1`, for which the molecule was classed as inactive.

Take `COC(=O)C=Cc1ccccc1`: the call was inactive. As to `CCCc1ccc(O)c(OC)c1`, the molecule was classed as inactive. Regarding `C=CC(C)(CCC=C(C)C)OC(=O)C=Cc1ccccc1` (stereo not given), the outcome was inactive. Take `CCOc1ccc(NC(N)=O)cc1`: the result was inactive. Consider `CCCCNS(=O)(=O)c1ccccc1`, for which the result was inactive.

As to `C=C(C)C(=O)OCCCCCCCCCCCC`, the outcome was inactive.

Take `CCCCCCCOC(=O)c1ccc(O)cc1`: the half-maximal activity concentration (AC50) was 33.4 µM (active).

For `c1ccc2cnccc2c1`, the call was inactive. Take `CC=C(C)C=CC=C(C)C`: the molecule was called inactive. The same measure, in the same setting: to `CCCCCCCCCCCCc1ccc(O)cc1` belongs “inactive”; to `CCCCCCCC(=O)OCC`, “inactive”.

Take `CC(C)c1ccc2ncccc2c1`: the molecule was called inactive. On the same count and under the same terms, in the case of `CCCCCCCO` it was “inactive”.

`O=C1CCCCC1C1CCCCC1` (stereo not given): the molecule was called inactive. As to `O=S(=O)(O)c1ccc(N=Nc2c(O)ccc3ccccc23)cc1`, the call was inactive. The same measure, in the same setting: in the case of `C=CCCCCCCCCO` it was “inactive”; in that of `CCCCCC1=CCCC1=O`, “inactive”; in that of `CCC1COC(=O)O1` (stereo not given), “inactive”. Same read-out and setting: in the case of `CC(C=O)c1ccccc1` (stereo not given) it was “inactive”; in that of `CC(=O)CCC=C(C)C`, “inactive”; in that of `CCCCC(CC)COS(=O)(=O)O` (stereo not given), “inactive”.

As to `CC(C)C(=O)OCCc1ccccc1`, the molecule was classed as inactive.

Turning to `Oc1ccc(/C=C/c2cc(O)cc(O)c2)cc1`, the molecule was called inactive.

Take `CC(C)=NNC(N)=S`: the call was inactive. The same measure, in the same setting: in the case of `CC(C)CCCCCOC(=O)CS` it was “inactive”; in that of `CC(C)(CO)C(O)C(=O)NCCCO` (stereo not given), “inactive”; in that of `CC1(C)C(=O)N(CO)C(=O)N1CO`, “inactive”. As to `CCCCCCCC(=O)OCC(COC(=O)CCCCCCC)OC(=O)CCCCCCC`, the molecule was called inactive. Regarding `C=CC(=O)OCCCCCCOC(=O)C=C`, the call was inactive. Take `COC(=O)CC(C)CCC=C(C)C` (stereo not given): the call was inactive. In the case of `CCCC1CCCC(=O)O1` (stereo not given), the result was inactive. Consider `O=C(Oc1ccccc1)c1ccccc1C(=O)Oc1ccccc1`, for which the outcome was inactive.

As for `NNS(=O)(=O)c1ccc(Oc2ccc(S(=O)(=O)NN)cc2)cc1`, the result was inactive.

Regarding `CN(C)c1ccc2nc3ccc(=[N+](C)C)cc-3sc2c1`, the call was inactive. On to `CC(=O)OC/C=C(/C)CCC=C(C)C`, for which the result was inactive. For `CCCCC(CC)COC(=O)/C=C/c1ccc(OC)cc1` (stereo not given), the molecule was classed as inactive.

Regarding `C=C(C)C1CC=C(C)CC1` (stereo not given), the outcome was inactive. As for `CC1CC(=O)CC(C)(C)C1` (stereo not given), the molecule was called inactive.

As usually defined, the AC50 is the concentration at which the activity in the assay is half-maximal.
